Experiment in all cases: PBM binding z-score (relative to random genomic background probes); higher = stronger binding; sequences stand for … in GC…GCGATTGACAGCGTAGAATGAAGG
Assay [1] has as its system FXR:RXRa (NR concentration 270 nM, RXRa partner concentration 90 nM). In a few lines:
(§1)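 Random background probes are the reference for binding z-scores. These scores derive from regression-normalized fluorescence on custom Agilent 4×180K protein-binding microarrays incubated 1 h with ligand-free nuclear receptor dimers. Binding was detected with antibodies against each partner (one per run).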

The test system of assay [2] is LXRa:RXRa (NR concentration 270 nM, RXRa partner concentration 90 nM). In a few lines:
as §1

For assay [3], the system named is LXRa homodimer (NR concentration 270 nM). In a few lines: as §1
Assay [4] concerns LXRb:RXRa (NR concentration 270 nM, RXRa partner concentration 90 nM). In a few lines: as §1
Assay [5] relates to LXRb homodimer (NR concentration 270 nM). In a few lines: as §1
Assay [6] has as its system PPARa:RXRa (NR concentration 270 nM, RXRa partner concentration 90 nM). The procedure, abridged: as §1
In assay [7] the test system is PPARg:RXRa (NR concentration 180 nM, RXRa partner concentration 90 nM). In a few lines: as §1
Assay [8] concerns PPARg:RXRa 270nM:90nM, anti-RXR (NR concentration 270 nM, RXRa partner concentration 90 nM). The procedure, abridged:
as §1

Assay [9] has as its system PPARg:RXRa 30nM:10nM, anti-RXR (NR concentration 30 nM, RXRa partner concentration 10 nM). The procedure, abridged:
as §1

The subject of assay [10] is PPARg:RXRa 90nM:30nM, anti-RXR (NR concentration 90 nM, RXRa partner concentration 30 nM). The procedure, abridged:
as §1

Assay [11] relates to PPARg:RXRa DBDmut IVT, anti-RXR (DBD mutation: RXRa K156A/R161A, NR concentration 270 nM, RXRa partner concentration 90 nM). In a few lines: as §1
Assay [12] deals with PPARg:RXRa IVT, anti-PPARg (NR concentration 270 nM, RXRa partner concentration 90 nM). In a few lines:
as §1

In assay [13] the test system is PPARg DBDmut:RXRa IVT, anti-PPARg (DBD mutation: PPARg1 K132A/R137A, NR concentration 270 nM, RXRa partner concentration 90 nM). In a few lines: as §1
For assay [14], the system named is PPARg DBDmut IVT, anti-PPARg (DBD mutation: PPARg1 K132A/R137A, NR concentration 270 nM). In a few lines:
as §1

Assay [15] has as its system PPARg homodimer (NR concentration 180 nM). In a few lines: as §1
In assay [16] the test system is PXR:RXRa (NR concentration 270 nM, RXRa partner concentration 90 nM). The procedure, abridged: as §1
The subject of assay [17] is PXR homodimer (NR concentration 270 nM). In a few lines: as §1
In assay [18] the test system is RARa:RXR (NR concentration 270 nM, RXRa partner concentration 90 nM). The procedure, abridged:
as §1

The subject of assay [19] is RARa homodimer (NR concentration 270 nM). The procedure, abridged: as §1
The subject of assay [20] is RARb:RXRa (NR concentration 270 nM, RXRa partner concentration 90 nM). The procedure, abridged: as §1

Here are results for seven sequences from the supplement of paper PMC6555819.

Take TATATAGGGTCAAAGGCCAGAGTACGAATGTCGA: the PBM binding z-score in assay [1] was 7.32; in assay [2] it was 6.1; in [3] it was 2.48; in assay [4], 5.05; in [5], 2.01; in assay [6] it was 6.35. The PBM binding z-score in assay [7] amounted to 8.65; in assay [8], 7.34; in [9], 5.8; in [10] it was 7.54; in assay [11] it was 3.56; in assay [12], 5.37. In addition, the PBM binding z-score in assay [13] is 1.12; in [14] it was 1.69; in assay [15] it was 2; in [16] it was 4.21; in assay [17] it was 0.472; in [18] it was 5.56. The PBM binding z-score in [19] worked out at 0.52; in assay [20] it was 4.49.
Turning to GCTAGCAGGCCATTTGGGTCACTCGATGACGGGC, the PBM binding z-score is -0.0398 in assay [1]; -0.0743 in assay [2]; -0.738 in assay [3]; -0.0448 in assay [4]; -0.791 in assay [5]; 1.25 in [6]. Further, the PBM binding z-score in [7] was 0.641; in assay [8], 0.713; in assay [9], -0.472; in [10] it was 0.633; in assay [11], 2.18; in assay [12] it was 2.18. Further, the PBM binding z-score in [13] was -0.31; in assay [14] it was -1.28; in assay [15] it was -0.101; in assay [16] it was 0.388; in [17], -0.29; in [18], 0.794. Besides, the PBM binding z-score in assay [19] is -0.742; in [20] it was 1.39.
On to CGGACTAGGTCATCCAGGACAGTGAATACATTGA, for which the PBM binding z-score in [1] was 3.64; in assay [2], 2.45; in assay [3], 0.39; in assay [4], 1.81; in [5], -0.227; in [6], 4.22. In addition, the PBM binding z-score in assay [7] is 6.64; in assay [8] it was 5.63; in assay [9] it was 3.03; in assay [10] it was 4.87; in [11] it was 7.5; in assay [12], 7.58. For the same sequence, the PBM binding z-score in assay [13] was found to be 1.52; in [14] it was 0.792; in assay [15] it was 1.9; in [16], 1.59; in assay [17] it was 0.944; in assay [18] it was 1.89. The PBM binding z-score in [19] stood at 0.179; in [20] it was 3.49.
For the sequence CCTTACGGGTCACGAGGTTATACCACGACGAGCG, the PBM binding z-score is 6.99 in assay [1]; 4.85 in [2]; 0.42 in assay [3]; 4.37 in assay [4]; -0.0941 in [5]; 6.07 in assay [6]. The PBM binding z-score worked out at 6.94 in assay [7]; 6.43 in assay [8]; 3.65 in [9]; 5.65 in [10]; 4.05 in assay [11]; 5.31 in [12]. In addition, the PBM binding z-score came to 1.4 in [13]; 2.59 in assay [14]; 3.29 in assay [15]; 4.71 in assay [16]; 0.172 in assay [17]; 6.09 in [18]. The PBM binding z-score in assay [19] amounted to 0.951; in assay [20], 4.45.
Regarding TTACCAAGGTGAAGGTCGTTGAGCCCTCTGTAGA, the PBM binding z-score in assay [1] was 1.3; in [2], 1.24; in assay [3], -0.339; in assay [4], 0.883; in assay [5], -1.13; in [6], 2.65. Also, the PBM binding z-score in assay [7] was 2.83; in assay [8], 4.43; in assay [9], 2.31; in assay [10], 3.92; in [11], 1.99; in [12], 3.36. The PBM binding z-score in assay [13] was -0.0104; in [14], -0.329; in assay [15], 0.702; in assay [16], 1.16; in assay [17], -0.0928; in assay [18], 1.57. In addition, the PBM binding z-score is -0.872 in assay [19] and 2.07 in [20].
For the sequence GGAACGAGGGCTTTCGAGTTGATAGCATGGCGAT, the PBM binding z-score in [1] was -0.242; in assay [2], -0.418; in assay [3] it was -0.465; in assay [4] it was -0.655; in assay [5], -0.894; in assay [6] it was -0.173. Besides, the PBM binding z-score in assay [7] is 0.0484; in assay [8], -0.127; in assay [9], -0.533; in assay [10] it was -0.499; in assay [11] it was 0.386; in [12], -0.141. For the same sequence, the PBM binding z-score is -0.402 in assay [13]; -0.448 in assay [14]; -0.921 in assay [15]; 0.129 in [16]; -0.343 in assay [17]; 0.0983 in assay [18]. In addition, the PBM binding z-score is -0.868 in assay [19] and -0.36 in assay [20].
For the sequence ATATGTAGGATACATCCGGGTCATTCAGGCTATG, the PBM binding z-score in assay [1] was 1.21; in assay [2] it was 1.31; in [3] it was 0.653; in assay [4], 1.61; in assay [5] it was 0.399; in assay [6], 2.9. The PBM binding z-score amounted to 2.14 in assay [7]; 1.77 in assay [8]; 0.797 in assay [9]; 1.28 in assay [10]; 3.21 in assay [11]; 3.86 in assay [12]. Also, the PBM binding z-score in assay [13] worked out at 1.63; in [14], 1.37; in assay [15], 1.25; in [16], 2.39; in assay [17], 1.38; in [18], 2.42. The PBM binding z-score in assay [19] is 0.161; in assay [20], 1.2.
